# Screening results from PubChem BioAssay.
# Peg3 prom inh = reduces Peg3 promoter-driven luciferase expression in HeLa; inhibition, % at 20 µM; AID 588405; HeLa PEG-Prom luciferase reporter, luminescence, overnight; actives 1.7% (n = 360,000);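 active means inhibition of at least 50% at 20 µM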
# KKLEB tox = reduces viability of KKLEB cystic fibrosis airway cells; AID 602141; activity change (cytotoxicity), % at 5 µM; actives 0.36% (n = 360,000); KKLEB CF airway cells viability, ATPlite luminescence, overnight; hits give low values; cells stimulated with P. aeruginosa culture filtrate;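 active means corrected activity change at or below -50% at 5 µM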
# CF NFkB inh = blocks PAF-induced NF-kB reporter in cystic fibrosis cells; KKLEB NF-kB-GFP reporter, GFP fluorescence overnight; inhibition, % at 5 µM; actives 0.86% (n = 360,000);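 active means at least 50% inhibition at 5 µM, scaled per plate between neutral and stimulator controls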;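 further: PAF is a Pseudomonas aeruginosa culture filtrate used as stimulus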
# HIF-2a inh = blocks HIF-2a reporter activity; AID 624352; actives 0.72% (n = 360,000); inhibition, % at 18.8 µM; 786-0 RCC cells HIF-2a reporter, luciferase luminescence, overnight;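 active means inhibition of the luminescence signal of 40% or more relative to plate controls, in a single-dose primary screen at 18.75 µM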
# TWEAK-Fn14 inh = inhibitors of TWEAK-Fn14 interaction signaling; inhibition, % at 10 µM; actives 2% (n = 360,000); TWEAK-stimulated Fn14 reporter cells, luciferase luminescence, 8 h; AID 1159606; in the data active means inhibition above about 50%
# TROY NFkB inh = TROY signaling inhibition | inhibition, % at 10 µM | actives 0.98% (n = 360,000) | Q293 LMP1-TROYcd NF-kB luciferase reporter, 4 h | AID 1347056;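 active means compounds whose plate-normalised and pattern-corrected inhibition of the luciferase reporter signal at the single screening dose is 50% or more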
# A number is an active result; – = inactive; · = no result given. Most compounds without a hit are left out; they make up all but 4% or so of the library.
SMILES,Peg3 prom inh,KKLEB tox,CF NFkB inh,HIF-2a inh,TWEAK-Fn14 inh,TROY NFkB inh
O=C(CCl)Nc1cccc(S(=O)(=O)NC2=NCCCCC2)c1,51,–,–,–,–,–
Cc1nc2ccccn2c1-c1csc(Nc2cccc(O)c2)n1,–,–,–,–,–,–
CCOC(=O)c1sc(NC(=O)Nc2ccc(Cl)cc2)cc1C,–,–,–,–,67,–
Cc1ccc(S(=O)(=O)N(C(=O)c2ccncc2)c2ccc(OC(=O)c3ccncc3)cc2)cc1,–,–,–,–,–,–
COc1cc2cnc(CCO[C@H]3CCCCO3)cc2cc1OC,–,–,–,–,–,52
CCNC(=S)Nc1cc(OC)c(NC(=O)c2ccco2)cc1OC,–,–,–,–,–,–
CCOC(=O)[C@]12CCC=C1N(Cc1ccccc1)C(=O)[C@H](CC(=O)NCc1cccs1)C2,·,·,·,–,–,–
Cc1c(C(=O)Nc2ccc3c(c2)OCCO3)sc2ncnc(N3CCCCC3C)c12 (configuration not stated),–,–,–,–,53,–
NS(=O)(=O)c1ccc(CCNc2ccccc2[N+](=O)[O-])cc1,–,–,–,–,–,–
Cc1cc(Cl)ccc1OCC(=O)NNC(=O)C1CCN(c2ncnc3sc(C)c(C)c23)CC1,–,–,–,–,82,72
CC(=O)OC(C(=O)NC1CCCCC1)c1cccc(F)c1 (configuration not stated),–,–,–,–,–,–
O=C1c2ccccc2CC1Sc1nnc(-c2ccccn2)o1 (configuration not stated),–,–,–,–,–,–
CCc1nc2ccccc2c(C(=O)OCC(=O)Nc2cccc(S(=O)(=O)NC3=NCCCCC3)c2)c1C,–,–,–,–,80,60
O=C(Nc1ccc(-c2nc3ccccc3s2)cc1)C1=COCCO1,–,-53,–,–,91,77
COc1ccc(C(=O)Nn2c(SCC(=O)NC3CCCCC3)nc3ccccc3c2=O)cc1,–,–,–,–,92,78
Cc1ccc(O)c(Nc2c3ccccc3nc3ccccc23)c1,61.1,–,–,–,–,–
Cc1ccc(-n2cccc2/C=C2/C(=N)N3C(=NC2=O)SN=C3S(C)(=O)=O)cc1,–,–,–,–,–,–
COc1ccccc1-c1cc2nc(NCCOc3ccccc3)ccn2n1,–,–,–,–,–,–
CCC(C)c1ccccc1N1CC(C(=O)N(C)CC(=O)Nc2cccc(F)c2)CC1=O (configuration not stated),–,–,–,–,–,–
COc1ccccc1NC(=O)c1ccc(SCC(=O)NCc2ccccc2Cl)c([N+](=O)[O-])c1,–,–,–,–,–,–
C#CCOc1ccc(C2C3=C(COC3=O)Nc3cc4c(cc32)OCO4)cc1OC (configuration not stated),–,–,–,–,–,–
CCCSc1ncc(Cl)c(C(=O)Nc2ccc(S(=O)(=O)Nc3ncccn3)cc2)n1,–,–,–,–,58,–
Cc1nn(Cc2noc(C(=O)NCc3ccc4c(c3)OCO4)n2)c(C)c1Br,–,–,–,–,–,–
COc1ccc(C(=O)Nc2ccccc2C(=O)N/N=C/c2cccc3ccccc23)cc1,–,-88,–,–,78,–
CCN(CC)CCn1c(=N)n(CC(=O)c2ccc(Br)s2)c2ccccc21,80,–,–,–,–,–
SMILES,Peg3 prom inh,KKLEB tox,CF NFkB inh,HIF-2a inh,TWEAK-Fn14 inh,TROY NFkB inh
Cc1ccccc1C(=O)Nc1ccnn1C1CCN(Cc2ccncc2)CC1,–,–,–,–,–,–
N#C/C(=N\Nc1ccc(S(=O)(=O)N2CCOCC2)cc1)C(N)=S,–,–,–,–,–,–
Nc1c(S(=O)(=O)c2cccs2)c2nc3ccccc3nc2n1Cc1ccccc1,–,–,–,–,–,–
Cc1ccc2[nH]c3c(N4CCc5ccccc5C4)ncnc3c2c1,–,–,–,–,63.4,–
c1ccc(-c2cn3nc(-c4ccccc4)sc3n2)cc1,–,-60,–,–,86,61
COn1c(C)c(C)c2c3nonc3ccc21,–,–,–,–,–,–
CCc1ccc(C(=O)NNC(=O)C2CC(=O)N(c3ccc4c(c3)OCCO4)C2)cc1 (configuration not stated),–,–,–,–,–,–
COCCCNc1ccn2nc(-c3ccc(OCc4ccccc4)cc3)cc2n1,–,–,–,–,78.5,–
COc1ccc(-c2sc3ccc(N4CCOCC4)cc3c2C#CCO)cc1,–,–,–,–,90,54
CN(CC(=O)N1CCN(c2ccccn2)CC1)S(=O)(=O)c1ccc(Br)cc1,–,–,–,–,92.0,·
O=C(Nc1ccc(NC(=O)c2cc3ccccc3o2)cc1)c1ccco1,63,–,–,–,–,–
COCCOC(=O)C1=C(C)NC2=C(C(=O)CC(C)(C)C2)C1c1cc2c(cc1Br)OCO2 (configuration not stated),–,–,–,–,59.6,–
O=C(NCCCO)/C(=C/c1ccc(-c2cccc([N+](=O)[O-])c2)o1)NC(=O)c1ccccc1,–,–,–,–,–,–
COc1ccc(C2C(C(=O)c3ccccc3)N3c4ccccc4C=CC3C2[N+](=O)[O-])cc1 (configuration not stated),–,–,–,–,–,–
COc1cccc(/C=N/Nc2ncnc3scc(-c4ccccc4)c23)c1O,60.0,–,–,–,63.5,–
COc1cc([C@H]2c3[nH]c4ccccc4c3C[C@H]3C(=O)N4[C@@H](c5cc(OC)c(OC)c(OC)c5)c5[nH]c6ccccc6c5C[C@H]4C(=O)N23)cc(OC)c1OC,–,–,–,52,–,–
COc1ccccc1C(=O)NC(=S)Nc1cccnc1Cl,–,–,–,–,95.4,78.3
O=C(Cn1cc(COc2ccc(Cl)c(Cl)c2)nn1)NS(=O)(=O)c1ccccc1C(F)(F)F,–,–,–,–,–,–
O=C1/C(=C/c2ccc(O)cc2)COc2ccccc21,–,–,–,–,65.6,–
O=C(CC1C(=O)NCCN1Cc1cccc(Oc2ccccc2)c1)NCCCn1cccn1 (configuration not stated),–,–,–,–,–,–
COc1ccccc1C=NN=C(NN=Cc1ccccc1OC)NN=Cc1ccccc1OC,–,–,–,–,100.6,55.7
O=c1oc2ccccc2c2c1ccc1ccccc12,–,–,–,–,–,–
Cc1ccccc1N(CC(=O)NCc1ccc2c(c1)OCO2)C(=O)CCC(=O)Nc1ccccn1,–,–,–,–,–,–
N#C/C(=C\Nc1ccc2c(c1)OCCO2)c1nc(-c2ccccc2)cs1,–,-76,77,–,–,–
Cc1nn(C)c(C)c1CN(C)C(=O)c1nn2c(c1Br)NC(c1cccs1)CC2C(F)(F)F (configuration not stated),–,–,–,–,–,–
Cc1ccccc1-n1c(SCc2cc(=O)n3ccccc3n2)nc2[nH]ncc2c1=O,–,–,–,–,60,·
CCCOc1ccc(F)cc1-c1cc(C(=O)Nc2cc(OC)c(OC)c(OC)c2)[nH]n1,–,–,–,–,64,–
